From PubChem BioAssay
GALC G270D up: enhancers of human galactocerebrosidase G270D mutant activity in cells | P54803 | 145M-Twi-hGALC-G270D cells (Twitcher mouse brain line with human GALC G270D), HMU-beta-Gal fluorescence, 48 h | Potency, µM (highest dose often 57.5 µM), usual class: activators | 45,000 compounds, 0.1% hits; also: potency is read from the fitted curve at half-maximal effect; 0% is about no effect; nearly all actives have a fitted effect of over 65% in size
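Brain-derived Twitcher mouse 145M-Twi cells stably expressing human GALC-G270D or wild-type GALC, treated live, then residual GALC activity read by fluorescence of HMU-b-Gal substrate (0.1 mM final) in citrate-phosphate buffer pH 5.2 with sodium taurocholate. Signal increase indicates enhancement.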
FH mod: Identification of activators of human fumarate hydratase by quantitative high-throughput screening | FH coupled MDH/diaphorase resazurin fluorescence, 15 min | Potency, µM (titrated, usually from 79.9 µM), inactives show at the top dose activity change, negative = inhibition, actives largely listed as inhibitors | 54,000 compounds, 0.22% hits; also: potency is read from the fitted curve at half-maximal effect; % is scaled to controls: 0 for no effect and ±100 for the full control effect; the screen sought activators but most active calls are inhibition curves; nearly all actives have a fitted effect of over 45% in size
NTMT1 inhibitor: blocks human N-terminal methyltransferase 1 activity; NTMT1 MTase-Glo SAH luminescence, purified enzyme; Potency, µM (doses to about 114 µM), inactives show top-dose activity change, negative = inhibition, usual class: inhibitors; 59,000 compounds, 2.5% hits; AID 1645870;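 also: potency is read from the fitted curve at half-maximal effect; plate controls were DMSO vehicle for no effect and no enzyme for full effect; nearly all actives have a fitted effect of over 65% in size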
Target sequence (Q9BV86 whole entry, looked up): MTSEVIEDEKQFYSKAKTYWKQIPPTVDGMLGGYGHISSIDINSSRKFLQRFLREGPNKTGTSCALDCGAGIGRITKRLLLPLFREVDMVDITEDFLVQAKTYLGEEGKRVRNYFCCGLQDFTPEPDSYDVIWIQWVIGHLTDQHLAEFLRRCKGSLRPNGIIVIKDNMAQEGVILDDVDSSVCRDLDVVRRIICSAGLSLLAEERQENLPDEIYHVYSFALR
DYRK1A KinaseGlo: inhibitors of human DYRK1A kinase; 100 compounds, 80% hits; shares compounds with NTMT1 inhibitor; AID 2705; Potency, µM (doses to about 76.9 µM), inactives show at the highest dose activity change, negative = inhibition, usual class: inhibitors; recombinant DYRK1A, Kinase-Glo ATP depletion luminescence
CLK4 inh: confirmation of human CLK4 kinase inhibitors, SAR round 2. 90 compounds, 90% hits. Potency, µM (titrated, usually from 76.9 µM), without a hit: top-dose activity, negative = inhibition, hits mostly inhibitors. shares compounds with NTMT1 inhibitor. AID 493204. recombinant Clk4, Kinase-Glo ATP luminescence, 4.5 h
NNMT inh: counter-screen for NTMT1 inhibitors: human NNMT inhibition. shares compounds with NTMT1 inhibitor. NNMT MTase-Glo luminescence, SAH detection. Potency, µM (top dose mostly 57.1 µM), inactives show top-dose activity, negative = inhibition, actives largely listed as inhibitors. 120 compounds, 10% hits. AID 1645878
Target sequence (P40261 whole entry, looked up): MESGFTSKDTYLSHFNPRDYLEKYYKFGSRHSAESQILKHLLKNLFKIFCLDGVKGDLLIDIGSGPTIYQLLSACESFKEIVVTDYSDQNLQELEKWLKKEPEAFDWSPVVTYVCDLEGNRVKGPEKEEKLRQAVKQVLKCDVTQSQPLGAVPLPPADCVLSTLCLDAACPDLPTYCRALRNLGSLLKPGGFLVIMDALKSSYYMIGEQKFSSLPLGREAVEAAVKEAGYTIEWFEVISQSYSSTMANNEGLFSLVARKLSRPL
Starred values were filed as active, the others as inactive; i = inactive; u = inconclusive; x = not tested or not shown; [ ] = another dose, or the depositor's remark. The sample as a whole holds a higher share of hits than the screen did. Calls follow the shape of the dose curve; as a rule, active = well fitted curve in the direction sought with a large enough effect; inconclusive = small, poorly fitted or top-dose-only effect, or another doubt; inactive = no such curve, though single readings can be large; an effect the other way counts as inactive or inconclusive.

SMILES	GALC G270D up	FH mod	NTMT1 inhibitor	others
Brc1cnc2nc(SCc3cccnc3)[nH]c2c1	x	x	-1.6%[57.5 µM]
COc1cc2c(Oc3ccc(NC(=O)C4(C(=O)Nc5ccc(F)cc5)CC4)cc3F)ccnc2cc1OCCCN1CCOCC1	x	u	-18.3%
COc1cc2nc(N3CCN(C(=O)c4ccco4)C4CCCCC43)nc(N)c2cc1OC (stereo unspecified)	x	-6.8%	u	NNMT inh=23.6%
CN(CC[C@@H](Oc1ccc(C(F)(F)F)cc1)c1ccccc1)CC(=O)O	x	-12.3%[53.3 µM]	x
CC(C)=CCC[C@](C)(O[C@@H]1O[C@H](CO[C@@H]2OC[C@H](O)[C@H](O)[C@H]2O)[C@@H](O)[C@H](O)[C@H]1O)[C@H]1CC[C@]2(C)[C@@H]1[C@H](O)C[C@@H]1[C@@]3(C)CC[C@H](O[C@@H]4O[C@H](CO)[C@@H](O)[C@H](O)[C@H]4O[C@@H]4O[C@H](CO)[C@@H](O)[C@H](O)[C@H]4O)C(C)(C)[C@@H]3CC[C@]12C	x	2.7%[53.3 µM]	12.2%[29.8 µM]
N#Cc1ccc(Nc2nc(-c3ccc(O)cc3O)cs2)cc1C(F)(F)F	x	u	u	NNMT inh=-28.1%
O=C(CCNC(=O)c1ccc(OC(F)(F)F)cc1)N[C@@H]1CCCc2ccccc21	x	x	8.7%
Nc1ccc(F)cc1NC(=O)c1ccc(CNC(=O)/C=C/c2cccnc2)cc1	x	x	23.7%
COC(=O)C1=CO[C@@H](O[C@@H]2O[C@H](CO)[C@@H](O)[C@H](O)[C@H]2O)[C@H]2[C@@H]1C=C[C@@]21C=C([C@H](C)O)C(=O)O1	x	1.5%[53.3 µM]	9.3%[29.8 µM]
Cc1nc(CNc2ncnc3ccc(-c4oc(-c5ccccc5)nc4C)cc23)cs1	x	x	u	DYRK1A KinaseGlo=u
COc1cc(NC(=O)c2cc(S(=O)(=O)N3CCC(C)CC3)cn2C)cc(OC)c1OC	i	3.5%	4.9%
CCc1cccc(CC)c1NC(=O)c1cc(S(=O)(=O)N2CCc3ccccc32)cn1C	i	7.2%	14.4%
O=C(/C=C/c1ccc(O)cc1)O[C@H]1[C@H](OC2CCCCC2O)O[C@H](CO)[C@@H](O)[C@@H]1O (stereo partly specified)	x	-4.4%[53.3 µM]	-6.3%[29.8 µM]
CNC(=O)c1ccccc1Nc1cc(Nc2ccc(N3CCOCC3)cc2OC)ncc1C(F)(F)F	x	-10.4%	-1.4%[57.5 µM]	NNMT inh=u
COc1cccc(NS(=O)(=O)c2ccc(NCc3cccc(OC)c3O)cc2)c1	x	x	-1.2%
O=C(O)c1ccnc2cc(-c3nc4ccccc4n3CCN3CCCCC3)sc12	x	12.6µM*	-17.9%[57.5 µM]	NNMT inh=-6.4%
CC1(N)CCN(c2cnc(-c3cccc(Cl)c3Cl)c(N)n2)CC1	x	x	-0.2%[57.5 µM]
Cc1cn([C@H]2C[C@H](N[S+](=O)([O-])Cc3cccc([N+](=O)[O-])c3)[C@@H](CO)O2)c(=O)[nH]c1=O	x	x	9.8%
Cc1cc(Cl)ccc1NC(=O)CCCn1nc(C)c2c(C)n(-c3ccccc3)nc2c1=O	i	2.3%	-27.4%
COc1cc(C2c3c(-c4c(C)cc(C)cc4O)n[nH]c3C(=O)N2Cc2ccco2)cc(OC)c1OC (stereo unspecified)	i	-8.1%	13.9%
Cc1ccc(NC(=O)N2CCN(c3nc(N)nc4sc(-c5cccnc5)nc34)CC2)cc1	x	-18.1%	-2.2%[57.5 µM]	NNMT inh=15.3%
Cc1cc(NC(=O)Nc2nnc(C3CCCCC3)s2)ccc1Br	x	x	-1.7%
O=C(COc1ccccc1Cl)Nc1nc2c(s1)CCCC2	i	-19.8%	-2.0%
CC(=O)Nc1sc2c(c1-c1nc3ccccc3s1)CCN(C(=O)OC(C)(C)C)C2	x	x	-0.8%
COc1cccc(CNc2ncnc3ccc(-c4c(C)noc4C)cc23)c1	x	x	-10.5%[57.5 µM]
CN1CCN(c2ncc3nc(-c4cn(C)c5ccccc45)c(=O)n(Cc4cccs4)c3n2)CC1	x	x	x	CLK4 inh=-9.2%
OCCn1cc(-c2cnc3nnn(Cc4ccc5ncccc5c4)c3n2)cn1	x	-1.2%	-1.7%[57.5 µM]	NNMT inh=-19.4%
CC1CCN(S(=O)(=O)c2cc(C(=O)NCCc3ccccc3)n(C)c2)CC1	i	-31.3%	-17.4%
COc1cccc(OCCCN)c1-c1cc(Nc2cnc(C#N)cn2)n[nH]1	x	4.3%	8.91µM*	NNMT inh=-10.7%
COc1ccc(-n2nc3c(N4CCCC(C(=O)NCc5ccc(C)cc5)C4)nnc(C)c3c2C)cc1 (stereo unspecified)	i	-25.0%	u
